Several values for one entry are separate records, joined by “and”; a condition that tells them apart may be missing. Equal values may be shown once. Hit rate of the full screen: of about 16,000 compounds, about 2,600 (16%) were called active. Another 20% or so got no clear call; they are omitted. Calls follow the shape of the dose curve; as a rule, active = well fitted curve in the direction sought with a large enough effect; inconclusive = small, poorly fitted or top-dose-only effect, or effect the other way; inactive = no such curve, though single readings can be large or run the other way. Not all results are given here.
target: Cytochrome P450 2D6 (Homo sapiens) (UniProt P10635); experiment: Cytochrome panel assay with activity outcomes; conditions: recombinant CYP, pro-luciferin dealkylation, luminescence, p450-cyp2d6; series mostly up to 57.1 µM
Sequence (P10635 whole entry, looked up): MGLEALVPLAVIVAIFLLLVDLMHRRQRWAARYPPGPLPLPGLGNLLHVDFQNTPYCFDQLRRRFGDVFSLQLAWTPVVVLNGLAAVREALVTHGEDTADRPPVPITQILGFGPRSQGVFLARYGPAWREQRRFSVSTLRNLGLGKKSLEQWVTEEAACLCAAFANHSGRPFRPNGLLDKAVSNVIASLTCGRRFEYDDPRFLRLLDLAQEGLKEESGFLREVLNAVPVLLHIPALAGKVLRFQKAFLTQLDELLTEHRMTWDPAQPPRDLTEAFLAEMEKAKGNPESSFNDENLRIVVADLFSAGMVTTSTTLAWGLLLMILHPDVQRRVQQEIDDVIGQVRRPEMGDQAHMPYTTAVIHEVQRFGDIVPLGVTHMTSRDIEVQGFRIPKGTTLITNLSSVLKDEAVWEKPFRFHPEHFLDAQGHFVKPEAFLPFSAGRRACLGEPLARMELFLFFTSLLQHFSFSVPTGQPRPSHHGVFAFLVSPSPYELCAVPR
% is scaled to controls: 0 for no effect and ±100 for the full control effect.

AC50, active:
COc1ccccc1CN1CC2(CCN(C(=O)c3ccncc3)CC2)C1 0.794 µM
CCN1CCN(C(c2ccccn2)c2c(NC(=O)c3ccccc3)sc(C)c2C)CC1 (stereo not given) 14.1 µM
COc1ccccc1-c1ccc2ncnc(Nc3ccccc3)c2c1 10 µM
NC(=O)OCC(COC(N)=O)c1ccccc1 0.794 µM
Cc1cccc(Nc2cc(Cl)nc(SCC(=O)O)n2)c1C 3.16 µM
Cc1ccc(NNS(=O)(=O)c2ccc(C)cc2)cc1 5.62 µM
O=C(c1ccncc1)N1CCC2(CCCN(C(c3ccccc3)c3ccccc3)C2)CC1 0.0398 µM
FC(F)(F)c1ccccc1-c1nc(NCc2cccnc2)c2ccccc2n1 15.8 µM
COc1ccccc1CN1CCC2(CC1)CCN(C(=O)c1cccn1C)CC2 3.98 µM
COc1ccc(CCN2C(=O)C(Oc3ccccc3C)C2c2ccc3c(c2)OCO3)cc1OC (stereo not given) 14.1 µM
Cc1ccc(Nc2ccc(-n3ccnc3)nn2)cc1C 2.51 µM
O=S(=O)(c1ccccc1)N1CCC2(CC1)CN(Cc1ccccc1)C2 0.158 µM
COCC(=O)N1CCC2(CC1)CCN(C(c1ccccc1)c1ccccc1)CC2 12.6 µM
c1nc(NCCN2CCOCC2)c2cc(-c3ccc4c(c3)OCO4)ccc2n1 7.94 µM
Cn1c(-c2ccc(Br)cc2)cnc1NCc1cccnc1 0.501 µM
NNC(=O)c1ccc[n+](CCc2ccccc2)c1 2 µM
CCN(CC)CCC[C@H](C)Nc1c2ccc(Cl)cc2nc2ccc(OC)cc12 200 nM and 126 nM
O=C(c1cccc(F)c1)N1CCC2(CC1)CCN(c1ccncc1)CC2 20 µM
CCNCc1cc(OCC)c(OCC(=O)NCCc2ccccc2)cc1Cl 12.6 µM
COc1ccc(CNc2ncncc2-c2cccc(C#N)c2)c(OC)c1 5.01 µM

AC50, inactive:
O=c1c(-c2ccc(F)c(F)c2)nc2cncnc2n1Cc1ccccc1Cl
CC(C)(C)C(=O)N1CCN(c2ccc([N+](=O)[O-])c(NCC3CCCO3)c2)CC1 (stereo not given)
CNCCc1ccccn1
O=C(CCCN1C(=O)C2C3C=CC(C3)C2C1=O)N1CCN(c2ccccc2)CC1 (stereo not given)
COCC(=O)N1CCC2(CC1)CCN(C(=O)Nc1ccc(OC)cc1)CC2
CCc1cc2c(=O)n(-c3ccccc3)c(=S)[nH]c2s1
COCCNc1nc(-c2ccccc2C)nc2ccccc12
COc1cccc(Nc2ncc3nc(C)c(=O)n(C4CC4)c3n2)c1
N[C@@H](C(=O)O)c1ccc(O)c(C(=O)O)c1
CCc1ccc(/C=C\C(=O)N2CCc3ccccc3C2)cc1
COc1ccc(NC(=O)CSc2nnc(C3CC3)n2-c2ccccc2)cc1
CC(C)CN1CC[C@@]2(CCCN(C(=O)c3cc(C(F)(F)F)cc(C(F)(F)F)c3)C2)C1
O=C1c2ccccc2C(=O)C1c1ccccc1
CSc1nc(C)c(CCOC(=O)c2ccccc2)c(=O)[nH]1
O=C(O)CCCC[C@H]1CCSS1
Cc1cc(C)n(C(=O)CCCCCCCCC(=O)n2nc(C)cc2C)n1
C[C@@H]1C[C@@H]2[C@H]3CCC4=CC(=O)C=C[C@]4(C)[C@]3(Cl)[C@@H](O)C[C@@]2(C)[C@@]1(O)C(=O)CO
Cc1ccc(NC(=O)CCC(=O)NNS(=O)(=O)c2ccccc2)c(C)c1
O=C(Nc1cccn(Cc2c(Cl)cccc2Cl)c1=O)c1ccc(Cl)cc1Cl
COc1ccccc1CN1CC2(CCN(C(=O)c3cnccn3)CC2)C1
Cc1sc2c(c1C)c(=O)n(-c1ccccc1)c1nnc(C)n21
CO[C@H]1[C@H](O[C@H]2O[C@@H](C)[C@@H](O[C@@H]3C[C@](C)(O)[C@H](OC(=O)CC(C)C)[C@H](C)O3)[C@@H](N(C)C)[C@@H]2O)[C@@H](CC=O)C[C@@H](C)[C@@H](O)/C=C\C=C/C[C@@H](C)OC(=O)C[C@H]1OC(C)=O
CCOC(=O)N1CCC(NC(=O)C2CCN(S(=O)(=O)N3CCCC3)CC2)CC1
Cc1ccc(/C(N)=N/OC(=O)Cc2cccs2)cc1
CNc1cnn(-c2ccccc2)c(=O)c1Cl
Cc1ccc(-c2nc3ncccn3c2NC(=O)C2CC2)cc1
C[C@@H]1CCc2cc(F)cc3c(=O)c(C(=O)O)cn1c23
CS(=O)(=O)c1nc2ccccc2n1Cc1ccccc1
CC(C)(C)OC(=O)COc1cc(OCC(=O)OC(C)(C)C)c2c(=O)cc(-c3ccccc3)oc2c1
CCOC(=O)c1[nH]c2cc(OC)c(OC)cc2c1NC(=O)c1nonc1C
CC(C)CC(=O)N1CCC(O)(CS(=O)(=O)Cc2ccc(Cl)cc2)CC1
O=[N+]([O-])c1ccc(C=Nc2ccc(Cl)cc2Cl)s1
O=C(c1ccccc1)c1nc2ccccc2n(CCCn2c(=O)c(C(=O)c3ccccc3)nc3ccccc32)c1=O
Cc1ccc(-c2csc(C(C#N)=C3CCCC3)n2)cc1
N[C@H](CCC(=O)N[C@H](CSN=O)C(=O)NCC(=O)O)C(=O)O
CC1CC(C)CN(CCCNC(=O)C2CCCN(c3nnc(N4CCCC4=O)s3)C2)C1 (stereo not given)
O=C(Cc1ccc(Cl)cc1)Nc1cccc(-c2nnc(-c3ccco3)o2)c1
CN(C(=S)Nc1ccccc1F)C1(c2ccccc2Cl)CCCCC1=O (stereo not given)
COc1ccc2c(c1OC)C(=O)N(C(C)C(=O)O)C2=O (stereo not given)
NC(=O)NCc1ccc(Cl)cc1
O=c1c(-c2ccccc2)nc2cnc(N3CCNCC3)nc2n1C1CC1
COc1ccccc1C(c1nnnn1C(C)(C)C)N1CCCc2ccccc21 (stereo not given)
O=C(Nc1ccccc1Cl)c1ccn[nH]1
Nc1ncnc2c1ncn2C1CCCC1
O=C(Cc1cccc2ccccc12)N/N=C/c1ccc(Sc2nc3ccccc3s2)o1
COC(=O)c1cc(/C=C/c2ccccc2)on1
COc1ccc(NC(=O)c2ccc(COc3ccccc3)o2)cc1
Cc1ccc(CNc2nc(N)c([N+](=O)[O-])c(Nc3ccc(F)cc3)n2)cc1
COc1ccc(NC(=O)c2ccc3c(=O)n(Cc4ccco4)c(=S)[nH]c3c2)c(OC)c1
COc1ccc(NC(=O)CSc2nnc(C3CC3)n2N)cc1
COc1ccc(NC(=O)N2CCC3(CC2)CCN(C(=O)c2ccco2)CC3)cc1
Cc1nc2cnc(N3CCN(C)CC3)nc2n(-c2ccccc2)c1=O
Cc1ccc(-n2nnnc2SCC(=O)NNC(=O)c2ccco2)c(C)c1
COC(=O)c1cc(OC)c(OC)cc1NC(=S)N1CCCCC1
O=[N+]([O-])c1ccc(Cl)c(-c2ccc(/C=N/c3c(-c4ccco4)nc4ccccn34)o2)c1
Cc1nc(SC2CC(=O)N(c3ccc([N+](=O)[O-])cc3)C2=O)nc2c1CCCC2 (stereo not given)
O=c1c(CCc2ccccc2)nc2cncnc2n1Cc1ccccc1Cl
N#Cc1cccc(NC(=O)N2CCCC3(CCN(C(=O)c4ccco4)CC3)C2)c1
CC(C)=C1C(=O)C(c2ccccc2)=C2CN3C(=O)N(CCc4ccccc4)C(=O)[C@]3(Cc3ccccc3)[C@H]21
CSc1nc(Sc2cccc(Cl)c2)c2ccccc2n1
Cn1cc(-c2nc3cncnc3n(C3CC3)c2=O)c2ccccc21
O=C(COc1ccc(Cl)cc1)Nc1ccc(N2CCN(C(=O)c3ccco3)CC2)cc1
O=C(Nc1cccc(F)c1)N1CCC2(CC1)CCN(C(=O)c1ccco1)CC2
O=C(Nc1nc(-c2ccccc2)cs1)c1cccc([N+](=O)[O-])c1
COc1ccc(OC)c(C2N(c3cc(C)on3)C(=O)C3CCCN32)c1 (stereo not given)
CCC/C=C(\CCC)C(NC(=O)c1ccc(C(F)(F)F)cc1)c1ccc(C(F)(F)F)cc1 (stereo not given)
CCOc1ccc(-n2ccnc2SCC(=O)Nc2nnc(CC)s2)cc1
O=C(c1ccco1)N1CCN(c2cc(=O)n(C3CCCCC3)c(=O)[nH]2)CC1
Cc1nc2ccccn2c1C(=O)N/N=C/c1ccccc1[N+](=O)[O-]
COC(=O)[C@@]1(Cc2ccc(F)cc2)[C@@H]2C(=CC(=O)[C@H]2CC(=O)C(=O)N(C)C)CN1C(=O)c1ccccc1
Cc1cccc2c1OCC/C2=N\NC(=O)COc1ccccc1Cl
CSc1nc2c(c(=O)[nH]1)C(c1ccncc1)C(C(=O)OC(C)C)=C(C)N2 (stereo not given)
CCCC(=O)Nc1cc(-c2cn3cccnc3n2)ccc1OC
CC(C)NC(=O)N1CC2(CCN(S(=O)(=O)c3ccccc3)CC2)C1
CCS(=O)(=O)N1CCC[C@H]2CN3CCc4cc(OC)ccc4[C@@H]3C[C@@H]21
CN[C@@H]1[C@H](O[C@@H]2O[C@H](CO)[C@@H](N)[C@H](O)[C@@H]2O)O[C@H]2C[C@@H](N)[C@@H](O[C@H]3[C@@H](O)[C@H](O)[C@H](N)C[C@@H]3N)O[C@H]2[C@H]1O

activity, negative = inhibition, inactive:
COC(=O)[C@@H]1CC[C@H](C)[C@@H](c2ccc(C)cc2)N1C(=O)c1ccc(/C=N\OC[C@@H](O)[C@H]2O[C@H]3OC(C)(C)O[C@H]3[C@@H]2O)cc1 3.7% [at 11.4 µM]
Cc1ccc(-c2nnc(-c3ccc4ccccc4c3)o2)cc1 3.58% [at 11.4 µM]
O[C@@H](COc1cccc2ccccc12)CN1CCOCC1 -5.64% [at 11.4 µM]
O=C(O)C[C@H](S)C(=O)O -2.12% [at 11.4 µM]
Cc1ccc2[nH]c3nc(CCCn4ccnc4-c4ccccc4)nnc3c2c1 -15.6% [at 11.4 µM]
Cc1ccc(NC(=O)c2ccccc2C(=O)O)cc1C -8.28% [at 11.4 µM]
Cn1c([N+](=O)[O-])cnc1CN1CCN(CCO)CC1 10.5% [at 11.4 µM]
C=C(CC)C(=O)c1ccc(OCC(=O)O)c(Cl)c1Cl 1.74% [at 25.6 µM]
CC(C)=NO[C@@H](C)c1cn([C@H](CO)Cc2ccccc2)nn1 6.42% [at 11.4 µM] and -9.14% [at 11.4 µM]

Source: PubChem BioAssay AID1851 (National Center for Advancing Translational Sciences (NCATS), 2009)
